Values joined by “and” are separate entries in the source; they are usually repeats but may differ in a detail not shown here. Equal values may be shown once. The panel holds about 83,000 compounds, 20% with a hit somewhere; the sample as a whole holds those more often.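 For each line, cells grew in 96-well plates with the test compound present at a single concentration for 48 hours.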 A number with no mark means an inactive call. Active and inactive are the calls of the source. Rule for the calls: active = growth percent below 10; inactive = the rest.

This assay deals with MDA-MB-468 breast. As to the kind of experiment: NCI-60 one-dose screen, 48 h (100 = growth as untreated, 0 = no growth, -100 = all killed). The note with it: 10 µM unless noted.
On to `CCOc1ccc(C(=O)Cc2ccccc2)cc1`, for which the growth is 90.2% and 96%.

Turning to `COc1ccc2occ(C3=C(c4c[nH]c5ccccc45)C(=O)N(O)C3=O)c2c1`, the growth is 95.1%.

Take `COc1cccc(-c2nn(C(C)(C)C)cc2-c2ccnc(NCCCNS(=O)(=O)c3cccc4ccccc34)c2)c1`: the growth is 110%.

With `Cc1cc(N2CCOCC2)nc(N(CCNc2ccnc3cc(Cl)ccc23)Cc2ccco2)n1`, the growth is 23.5%.

Consider `CC(Sc1nc2sc3c(c2c(=O)n1-c1ccc(Cl)cc1)CCCC3)C(=O)Nc1nc(-c2ccc(Br)cc2)cs1` (stereo unspecified), for which the growth was 105%.

`O=C(Nc1ccc(-c2nc3ccc(NC(=O)c4ccc(Cl)cc4)cc3[nH]2)cc1)c1ccc(Cl)cc1`: the growth is -10.8% (active).

In the case of `O=C1CSC(c2ccccc2Cl)N1c1nnc(Cn2cnnc2)o1` (stereo unspecified), the growth was 27.2%.

As to `COc1cc(-c2nc(-c3ccccc3)[nH]c2-c2ccnc(NCCCNS(=O)(=O)c3cccc(F)c3)n2)ccc1Cl`, the growth is 43.2%.

Consider `CC(C)C[C@@H](NC(=O)[C@@H](Cc1ccccc1)NC(=O)c1cnccn1)B1O[C@H]2[C@H](O)[C@@H](C(=O)NCCCC[C@@H]3NC(=O)[C@@H](Cc4ccccc4)NC(=O)[C@H](CC(=O)O)NC(=O)CNC(=O)[C@H](CCCN=C(N)N)NC3=O)O[C@@H](CN)[C@H]2O1`, for which the growth is -45.5% (active).

For the compound `COC(=O)c1cc(=O)nc(N/N=C/c2ccccc2O)s1`, the growth was 98%.

Consider `CCCc1cc(=O)oc2c(C(=O)CC(C)C)c(O)c(CC=C(C)C)c(O)c12`, for which the growth is 1.81% (active).

The values are drawn from PubChem BioAssay (NCI).
